Calls of active or inactive are those of the source. Rule for the calls: active = hit-call score of the fitted dose curve at least 0.9, where 1 is the maximum; inactive = score below 0.9.

The nature of one test: Tanguay_ZF_120hpf_AXIS: Oregon State University Tanguay Lab 120 Hour Post-fertilization zebrafish Assay for Axial Malformation (AID 2284398). An outline of the steps:
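Scoring was binary (present or absent) for body-axis defects, judged by brightfield imaging at 120 hpf in surviving larvae. Exposure was static at 28C from 6 hpf in chorion-free 5D wild-type embryos, with 0.64% DMSO vehicle.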
As to `O=P(O)(O)CCC(F)(F)C(F)(F)C(F)(F)C(F)(F)C(F)(F)C(F)(F)F`, the outcome was inactive.

As for `C=CC(=O)OCCC(F)(F)C(F)(F)C(F)(F)C(F)(F)C(F)(F)C(F)(F)C(F)(F)C(F)(F)F`, the compound was called inactive.

For `O=C(O)C(F)(F)OC(F)(F)C(F)(F)OC(F)(F)C(F)(F)OC(F)(F)C(F)(F)C(F)(F)C(F)(F)F`, the compound was called inactive.

A word on the AC50: it is the concentration at which the activity in the assay is half-maximal. Take `CN(CCO)S(=O)(=O)C(F)(F)C(F)(F)C(F)(F)C(F)(F)C(F)(F)C(F)(F)C(F)(F)C(F)(F)F`: the AC50 is 29.6 µM (active).

On to `O=P(O)(O)CCC(F)(F)C(F)(F)C(F)(F)C(F)(F)C(F)(F)C(F)(F)C(F)(F)C(F)(F)F`, for which the compound was classed as inactive.

Take `OCC(F)(F)C(F)(F)C(F)(F)C(F)(F)C(F)(F)C(F)(F)C(F)(F)C(F)(F)C(F)(F)C(F)(F)C(F)(F)F`: the compound was called inactive.

In the case of `O=C(CC(=O)C(F)(F)C(F)(F)C(F)(F)F)c1cccs1`, the result was inactive.

In the case of `O=C(O)CCC(F)(F)C(F)(F)C(F)(F)C(F)(F)C(F)(F)F`, the compound was called inactive.

A short description of the next test: Tanguay_ZF_120hpf_MORT: Oregon State University Tanguay Lab 120 Hour Post-fertilization zebrafish Assay for Mortality (AID 2284399). An outline of the steps:
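Mortality, recorded present/absent via brightfield imaging at 24 and 120 hpf, in 5D zebrafish embryos exposed statically from 6 hpf after pronase chorion removal. Exposure at 28C, 0.64% DMSO vehicle, DMSO baseline.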
On to `O=P(O)(O)CCC(F)(F)C(F)(F)C(F)(F)C(F)(F)C(F)(F)C(F)(F)F`, for which the result was inactive.

As to `C=CC(=O)OCCC(F)(F)C(F)(F)C(F)(F)C(F)(F)C(F)(F)C(F)(F)C(F)(F)C(F)(F)F`, the result was inactive.

For `O=C(O)C(F)(F)OC(F)(F)C(F)(F)OC(F)(F)C(F)(F)OC(F)(F)C(F)(F)C(F)(F)C(F)(F)F`, the AC50 was 51.1 µM (active).

Turning to `CN(CCO)S(=O)(=O)C(F)(F)C(F)(F)C(F)(F)C(F)(F)C(F)(F)C(F)(F)C(F)(F)C(F)(F)F`, the result was inactive.

As to `O=P(O)(O)CCC(F)(F)C(F)(F)C(F)(F)C(F)(F)C(F)(F)C(F)(F)C(F)(F)C(F)(F)F`, the call was inactive.

As for `OCC(F)(F)C(F)(F)C(F)(F)C(F)(F)C(F)(F)C(F)(F)C(F)(F)C(F)(F)C(F)(F)C(F)(F)C(F)(F)F`, the result was inactive.

For the compound `O=C(CC(=O)C(F)(F)C(F)(F)C(F)(F)F)c1cccs1`, the compound was classed as inactive.

As for `O=C(O)CCC(F)(F)C(F)(F)C(F)(F)C(F)(F)C(F)(F)F`, the compound was classed as inactive.

A short description of a further test: Tanguay_ZF_120hpf_EDEM: Oregon State University Tanguay Lab 120 Hour Post-fertilization zebrafish Assay for Edema Malformation (AID 2284400). The procedure:
Tanguay_ZF_120hpf is a whole embryo, multiplexed endpoint assay using zebrafish larvae exposed for 120 hours post fertilization on a 96-well plate.Tanguay_ZF_120hpf_EDEM is one of one assay component(s) measured or calculated from the Tanguay_ZF_120hpf assay. It is designed to make measurements of zebrafish development as detected with brightfield microscopy of developing zebrafish embryos.Data from the assay component Tanguay_ZF_120hpf_EDEM was analyzed into 1 assay endpoints. This assay endpoint, Tanguay_ZF_120hpf_EDEM, was analyzed in the positive analysis fitting direction relative to DMSO as the negative control and baseline of activity. Using a type of morphology reporter, gain-of-signal activity can be used to understand changes in developmentals as they relate to the whole embryo. To generalize the intended target to other relatable targets, this assay endpoint is annotated to the zebrafish development intended target family, where the subfamily is embryonic edema.
Zebrafish husbandry: Tropical 5D wild-type adult zebrafish were housed in at an approximate density of 1000 per 100 gallon tank at the Sinnhuber Aquatic Research Laboratory, Oregon State University, Corvallis, OR. Each tank was kept at standard laboratory conditions of 28C on a 14-h light/10-h dark photoperiod in fish water consisting of reverse osmosis water supplemented with a commercially available salt (Instant Ocean). Spawning funnels were placed into the tanks the night prior, and embryos were collected and staged. To increase bioavailability, the chorion was enzymatically removed using pronase (63.6mg/ml, >/= 3.5U/mg, Sigma-Aldrich: P5147) at 4 hours post fertilization (hpf) using a custom automated dechorionator.Chemical exposures: Six hpf dechorionated embryos were placed 1 embryo per well in a 96-well plate prefilled with 90 ul of EM using automated embryo placement systems (AEPS). Ten microliters of each row of dilution plate 2 was added to 2 exposure plates. The final DMSO concentration used was 0.64% (vol/vol). Thirty-two embryos were also exposed to 5uM trimethyltin chloride (positive control). Plates were sealed to prevent evaporation and foil covered to reduce light exposure and kept in a 28C incubator. Embryos were statically exposed until 120 hpf. At 24 hpf, embryos were assessed for photomotor response using a custom photomotor response analysis tool (PRAT) and for developmental toxicity endpoints (MO24: mortality at 24 hpf, DP: developmental progression, SM: spontaneous movement, and NC: notochord distortion). At 120 hpf, locomotor activity was measured using Viewpoint Zebralab and assessed for 13 endpoints. Zebrafish acquisition and analysis program (ZAAP), a custom program designed to inventory, acquire, and manage zebrafish data, was used to collect developmental endpoints as either present or absent (i.e., binary responses were recorded). If mortality occurred for an embryo (at either 24 or 120 hpf), the non-mortality endpoints were not measured.
For the compound `O=P(O)(O)CCC(F)(F)C(F)(F)C(F)(F)C(F)(F)C(F)(F)C(F)(F)F`, the compound was classed as inactive.

For `C=CC(=O)OCCC(F)(F)C(F)(F)C(F)(F)C(F)(F)C(F)(F)C(F)(F)C(F)(F)C(F)(F)F`, the compound was classed as inactive.

As for `O=C(O)C(F)(F)OC(F)(F)C(F)(F)OC(F)(F)C(F)(F)OC(F)(F)C(F)(F)C(F)(F)C(F)(F)F`, the result was inactive.

For `CN(CCO)S(=O)(=O)C(F)(F)C(F)(F)C(F)(F)C(F)(F)C(F)(F)C(F)(F)C(F)(F)C(F)(F)F`, the AC50 is 29.6 µM (active).

With `O=P(O)(O)CCC(F)(F)C(F)(F)C(F)(F)C(F)(F)C(F)(F)C(F)(F)C(F)(F)C(F)(F)F`, the result was inactive.

As for `OCC(F)(F)C(F)(F)C(F)(F)C(F)(F)C(F)(F)C(F)(F)C(F)(F)C(F)(F)C(F)(F)C(F)(F)C(F)(F)F`, the compound was classed as inactive.

As for `O=C(CC(=O)C(F)(F)C(F)(F)C(F)(F)F)c1cccs1`, the AC50 was 65.8 µM (active).

Regarding `O=C(O)CCC(F)(F)C(F)(F)C(F)(F)C(F)(F)C(F)(F)F`, the call was inactive.

Source of the values: PubChem BioAssay (EPA / NIEHS).
